According to publication PMC5700166:

Target: T1, GST-Dm-Relish (Drosophila melanogaster, UniProt Q94527 99-473)
T1 sequence: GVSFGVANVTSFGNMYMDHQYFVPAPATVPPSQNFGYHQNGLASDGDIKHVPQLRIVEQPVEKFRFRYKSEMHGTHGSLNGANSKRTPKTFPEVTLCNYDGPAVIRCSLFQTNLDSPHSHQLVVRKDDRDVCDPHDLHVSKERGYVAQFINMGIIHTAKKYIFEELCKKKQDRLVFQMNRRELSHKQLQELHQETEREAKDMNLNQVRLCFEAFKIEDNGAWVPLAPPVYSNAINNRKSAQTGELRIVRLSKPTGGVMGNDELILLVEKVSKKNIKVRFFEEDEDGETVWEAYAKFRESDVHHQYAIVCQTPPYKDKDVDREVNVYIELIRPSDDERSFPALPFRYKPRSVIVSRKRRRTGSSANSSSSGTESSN
Assay: protein-binding microarray (PBM); PBM: ~300 nM protein, 6 mM HEPES pH 7.8, 80 mM KCl, 0.5 mM EDTA, 0.5 mM EGTA, 6% glycerol, 35 ng/ul poly-dIdC, 1% milk, 1 h, room temperature; Ap Aiptasia and Nv Nematostella (sea anemones) / Co Capsaspora / Aq Amphimedon (sponge) / Dm Drosophila / Hu human; RHD is the Rel homology domain; high values mean tight binding
Conditions: dsDNA, one strand shown

Sequence | binding signal [z-score]
CCGATTAACATCAAGTATTTTCCTGATGTTAATCGGGTCTTGATTCGCTTGACGCTGCTG | 1.84
CCGATTAACATCAATAAATGTACTGATGTTAATCGGGTCTTGATTCGCTTGACGCTGCTG | 1.14
CCGATTAACATCACCATTATAGGTGATGTTAATCGGGTCTTGATTCGCTTGACGCTGCTG | 1.48
CCGATTAACATCAGTGAATTCCATGATGTTAATCGGGTCTTGATTCGCTTGACGCTGCTG | 2.81
CCGATTAACATCACGTTATTTCCTGATGTTAATCGGGTCTTGATTCGCTTGACGCTGCTG | 1.09
CCGATTAACATCAGGAAAAAACATGATGTTAATCGGGTCTTGATTCGCTTGACGCTGCTG | 2.35
CCGATTAACATCAAGTAGTTTCCTGATGTTAATCGGGTCTTGATTCGCTTGACGCTGCTG | 2.37
CCGATTAACATCAGGATTTTACATGATGTTAATCGGGTCTTGATTCGCTTGACGCTGCTG | 3.35
CCGATTAACATCAAATGTACTAATGATGTTAATCGGGTCTTGATTCGCTTGACGCTGCTG | 1.5
CCGATTAACATCAGAAAATTACATGATGTTAATCGGGTCTTGATTCGCTTGACGCTGCTG | 3.43
CCGATTAACATCACAAAAAATTTTGATGTTAATCGGGTCTTGATTCGCTTGACGCTGCTG | 2.12
CCGATTAACATCAAAAATTCCATTGATGTTAATCGGGTCTTGATTCGCTTGACGCTGCTG | 1.66
CCGATTAACATCACGTAGTTTCCTGATGTTAATCGGGTCTTGATTCGCTTGACGCTGCTG | 1.46
CCGATTAACATCACGTTCTTTCCTGATGTTAATCGGGTCTTGATTCGCTTGACGCTGCTG | 2.3
CCGATTAACATCAGTGGTTACCATGATGTTAATCGGGTCTTGATTCGCTTGACGCTGCTG | 2.13
CCGATTAACATCAGGAATTACACTGATGTTAATCGGGTCTTGATTCGCTTGACGCTGCTG | 3.55
CCGATTAACATCAAAATTCCATATGATGTTAATCGGGTCTTGATTCGCTTGACGCTGCTG | 1.14
CCGATTAACATCACAAGAATTCCTGATGTTAATCGGGTCTTGATTCGCTTGACGCTGCTG | 1.19
CCGATTAACATCAAATAATTTCCTGATGTTAATCGGGTCTTGATTCGCTTGACGCTGCTG | 1.21
CCGATTAACATCAGTGTGCTTCTTGATGTTAATCGGGTCTTGATTCGCTTGACGCTGCTG | 1.67
CCGATTAACATCAAAGGAAATTCTGATGTTAATCGGGTCTTGATTCGCTTGACGCTGCTG | 1.56
CCGATTAACATCACGTTTTTTCCTGATGTTAATCGGGTCTTGATTCGCTTGACGCTGCTG | 1.57
CCGATTAACATCAAATAAATTCCTGATGTTAATCGGGTCTTGATTCGCTTGACGCTGCTG | 1.27
CCGATTAACATCAGGAATATACATGATGTTAATCGGGTCTTGATTCGCTTGACGCTGCTG | 2.59
CCGATTAACATCATAAAAAAAAATGATGTTAATCGGGTCTTGATTCGCTTGACGCTGCTG | 1.27
CCGATTAACATCATTTACATTCGTGATGTTAATCGGGTCTTGATTCGCTTGACGCTGCTG | 1.06
